Bioassay records as filed in PubChem.
The sample as a whole holds a higher share of hits than the screen did.
ST2 IL33 inh: IL1RL1 inhibition. Q01638. 2.3% of 78,000 active. AlphaLISA ST2-Fc/biotin-IL-33 interaction, 1 h. inhibition, % for hits at 17 µM; in the data active = inhibition above about 30%
Target sequence (Q01638 whole entry, looked up): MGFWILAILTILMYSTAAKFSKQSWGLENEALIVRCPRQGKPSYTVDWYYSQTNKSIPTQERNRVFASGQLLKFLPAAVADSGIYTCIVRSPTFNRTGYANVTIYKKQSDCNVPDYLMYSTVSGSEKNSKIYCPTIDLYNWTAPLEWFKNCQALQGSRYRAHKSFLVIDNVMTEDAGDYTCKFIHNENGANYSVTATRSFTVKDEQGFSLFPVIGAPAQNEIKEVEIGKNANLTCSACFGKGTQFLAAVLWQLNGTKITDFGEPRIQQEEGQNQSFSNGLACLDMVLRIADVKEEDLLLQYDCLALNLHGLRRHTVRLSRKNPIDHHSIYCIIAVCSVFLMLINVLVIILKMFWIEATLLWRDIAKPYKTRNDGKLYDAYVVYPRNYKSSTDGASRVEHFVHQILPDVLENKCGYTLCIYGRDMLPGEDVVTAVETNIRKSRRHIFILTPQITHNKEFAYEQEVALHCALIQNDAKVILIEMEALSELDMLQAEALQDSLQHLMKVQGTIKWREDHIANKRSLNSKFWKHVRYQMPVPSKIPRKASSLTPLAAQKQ
Active calls of the source: *; i = inactive; ! = a repeat was not active.

SMILES	ST2 IL33 inh
O=C(c1ccccc1)c1cc(Br)ccc1O	i
CCNc1ncnc2sc3c(c12)CCCC3	i
CC1(C)CC(=O)c2c(noc2CCCCc2onc3c2C(=O)CC(C)(C)C3)C1	i
O=C(CSc1nc2ccccc2s1)c1ccccc1[N+](=O)[O-]	33.0%*
O=C(Cn1cnc2c(cnn2-c2ccc(Cl)cc2)c1=O)N1CCCc2ccccc21	i
CC12C[C@H]3C[C@@H](C1)CC(NC(=O)c1ccc(Cl)cc1Cl)(C3)C2	i
CCCC(=O)N1c2ccccc2NC2=C(C(=O)CCC2)C1c1cccs1 (configuration not stated)	i
CC(=O)N(C1=C(N2CCCCC2)C(=O)c2ccccc2C1=O)c1cccc(Cl)c1	61.0%*
CC(C)c1cc(C(C)C)c(S(=O)(=O)NCCCN(C)C)c(C(C)C)c1	i
COc1ccccc1-c1ccc(NCCNC(C)=O)nn1	i
Cc1ccc(-c2[nH]c3ccccc3c2C(C[N+](=O)[O-])c2ccco2)cc1 (configuration not stated)	i
O=[N+]([O-])c1cccc(C=Nc2nnc(-c3ccccc3)s2)c1	i
CCc1ccc(-c2csc(N3C(=O)C4[C@@H]5CC[C@@H](C5=C(C)C)[C@@H]4C3=O)n2)cc1 (some centres not stated)	i
COc1ccc2nc3oc(C(=O)N4CCOCC4)cc3cc2c1	i
c1nc(-c2cc(NC3CCCC3)nc3[nH]ccc23)cc(N2CCOCC2)n1	30.0%*
CCOC(=O)C(C)Sc1nc2c(c(=O)n1-c1ccc(Cl)cc1)SCC2 (configuration not stated)	i
CCOc1ccc(-n2c(-c3ccco3)nc3c(cnn3-c3ccc(F)cc3)c2=O)cc1	33.0%*
COc1ccc(CNc2ncnc(NCc3ccc(OC)cc3)c2[N+](=O)[O-])cc1	i
CCOc1ccc2c3c(c(=O)oc2c1)CCC3	i
Oc1ccccc1C=Nc1ccccc1-c1nnc2n1CCCCC2	i
N#C/C(=C\c1cccc(F)c1)c1nc2ccccc2[nH]1	i
OCCNc1cc(-c2nccc(C3CCCC3)n2)c2cc[nH]c2n1	i
CC1=C(C(N)=O)C(c2cccc(F)c2)n2nc(SCc3ccccc3)nc2N1 (configuration not stated)	32.0%*!
N#CC1=C(N)SC(N)=C(C#N)C1c1ccc(Cl)cc1Cl	i
CCOc1ccc([N+](=O)[O-])cc1C1Nc2ccccc2-c2nnc(SC)nc2O1 (configuration not stated)	i
SMILES	ST2 IL33 inh
CCc1cccc(NC(=O)c2cc3cc4ccc(OC)cc4nc3o2)c1	i
COc1ccc(N2CC(NC(=O)c3ccc(Br)o3)CC2=O)cc1 (configuration not stated)	31.0%*
COC(=O)[C@@H]1C[C@@H](NC(=O)c2ccc3c4c([nH]c3c2)CCCC4)CN1C	i
c1cnc(-c2cc(NC3CCNCC3)nc3[nH]ccc23)cn1	33.0%*
Cc1nn(-c2ccccc2)c2c1C(c1ccc([N+](=O)[O-])o1)C(C#N)=C(N)O2 (configuration not stated)	39.0%*
O=C1C=C(Nc2ccc(Cl)cc2)C(=O)N1c1ccccc1	i
CCn1cnnc1CCNC(=O)c1cnn2c1CCCC2	i
C=CCOc1nc2c(c(=O)n(Cc3ccc(Br)cc3)c(=O)n2C)n1C	39.0%*
COC(=O)C1C(=O)C2=C(CC1C)NC(C)=C(C(=O)OCCOC(C)C)C2c1cccc(O)c1 (configuration not stated)	i
O=C(NCc1ccc(F)cc1Cl)c1ccc2c(c1)ncn2C1CCCC1	i
Clc1ccc2c(c1)C1CC(c3ccccc3)=NN1CO2 (configuration not stated)	i
Cc1ccc(N2C(=O)C(N3C(=O)c4cccc([N+](=O)[O-])c4C3=O)C2c2cccs2)cc1F (configuration not stated)	32.0%*
COc1ccc(NC(=O)CNS(=O)(=O)c2cccs2)cc1Cl	i
COc1ccc(S(=O)(=O)NCC(C)C)cc1OC	i
Cc1ccccc1NCN1C(=O)c2cccc([N+](=O)[O-])c2C1=O	i
O=[N+]([O-])c1cc2c(cc1C=Nc1ccc(I)cc1)OCO2	i
COc1ccccc1C1C(C#N)=C(N)SC(N)=C1C#N	i
Cc1ccc(C2=C/C(=C\c3cccs3)C(=O)O2)cc1C	68.0%*
Cc1cc(N2C(=O)c3cccc([N+](=O)[O-])c3C2=O)no1	i
Cc1ccc(-n2ncc3c(=O)n(CC(=O)NCc4ccc5c(c4)OCO5)cnc32)cc1	i
COC(=O)[C@@H]1Cc2ncn(Cc3ccc(OC)cc3)c2CN1Cc1cccc(C#N)c1	41.0%*
O=C(CSc1oc(-c2ccco2)nc1S(=O)(=O)c1ccccc1)c1ccccc1	i
CC(C)=CCc1cc(-c2coc3cc(O)ccc3c2=O)ccc1O	i
COc1ccc(/C=C2/SC(N3CCN(C)CC3)=NC2=O)cc1OC	i
COc1cccc(-c2ncnn2-c2sc3c(c2C#N)CCCCC3)c1OC	i
SMILES	ST2 IL33 inh
O=C(CSc1nnc2c(n1)[nH]c1ccccc12)Nc1nc2ccc([N+](=O)[O-])cc2s1	i
Cc1ccc(-n2c(SCC(=O)Nc3nccs3)nc3c(c2=O)SCC3)cc1	i
CC(=O)N[C@H]1CC[C@]2(C)CC[C@@H]([C@H](C)C(=O)NCCN3CCCC3)[C@H](O)[C@H]2[C@@H]1C	i
N#Cc1ccc(Oc2ccc(C(=O)c3ccccc3)cc2)cc1C#N	i
COc1ccc(OCC(=O)NC2C3CC4CC(C3)CC2C4)cc1 (configuration not stated)	i
O=C1S/C(=C\c2ccccc2F)C(=O)N1CNc1cccc(F)c1	i
Cc1cc(Nc2ccccc2)nc(Nc2ccc(NC(=O)C3CCCCC3)cc2)n1	i
COc1ccc(C(=O)c2c[nH]c3ccccc3c2=O)cc1	i
Cc1[nH]c2ccccc2c1C(C[N+](=O)[O-])c1ccco1 (configuration not stated)	36.0%*
CC1=C(C(=O)OC2CCCCC2)C(c2cccc(Cl)c2)n2ncnc2N1 (configuration not stated)	i
CCC(=O)N1c2ccccc2NC2=C(C(=O)CC(c3ccccc3)C2)C1c1ccc2c(c1)OCO2 (configuration not stated)	i
Clc1ccc(OCCn2cncn2)cc1	i
Cc1ccc(Cl)cc1-n1c(C2CCC2)n[nH]c1=O	i
CC(=O)N[C@@H]1C[C@H](Cc2ccccc2)O[C@H](c2cc(C(C)(C)C)n[nH]2)C1	i
O=C(NCc1ccco1)c1ccc(N2C(=O)C3C4C=CC(C4)C3C2=O)cc1 (configuration not stated)	i
CC(Cn1ccc2ccccc21)NC(=O)c1ccc(-n2cnnc2)cc1 (configuration not stated)	i
COc1cc(CCCO)cc(-c2cc(CCCO)cc(OC)c2O)c1O	i
CC1=C(C(=O)Nc2ccc(Cl)cc2)C(c2ccc(Br)cc2)n2nnnc2N1 (configuration not stated)	i
Cc1nn(Cc2ccccc2)c(C)c1NC(=O)c1cc(-c2ccc(Cl)cc2)on1	i
N#CC1=C(N)N(c2ccccc2[N+](=O)[O-])C2=C(C(=O)CCC2)C1c1ccsc1 (configuration not stated)	i
Cc1cc(C)cc(NC(=O)CC(=O)N[C@@H]2C[C@H]2c2ccccc2)c1	i
Cc1ccc(Cn2c(CCNC(=O)Nc3ccccc3Cl)nc3cccnc32)cc1	36.0%*
Cc1ccc(C(c2sc3nc(C)nn3c2O)N2CCCCC2)cc1 (configuration not stated)	i
